Reference: PubChem BioAssay (NCATS)
Inconclusive results are not listed. Values without a mark were called inactive. Activity calls are given as the source filed them. Calls follow the shape of the dose curve; as a rule, active = well fitted curve in the direction sought with a large enough effect; inconclusive = small, poorly fitted or top-dose-only effect, or another doubt; inactive = no such curve, though single readings can be large; an effect the other way counts as inactive or inconclusive. Bridge positions count the residues as written; N and C are the ends. Square brackets hold non-standard residues; d marks the D form. Side chains are listed from the residue outwards. Peptide text beside a SMILES is read from it. * marks the point of attachment. Phg(4-OMe) = COc1ccc([C@H](N)C(=O)O)cc1; d(aIle) = CC[C@H](C)[C@@H](N)C(=O)O; d(aThr) = C[C@@H](O)[C@@H](N)C(=O)O; NMeF = CN[C@@H](Cc1ccccc1)C(=O)O; Isobutyryl = CC(C)C(=O)*

test: qHTS for H2AX Agonists against the NCATS CANVASS Library (AID 1347378); details: CHO-K1 H2AX phosphorylation, HTRF TR-FRET, 3 h; series mostly up to 76.9 µM; activation: at the top concentration;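 also: phospho-H2AX S139 level in CHO-K1 lysates by TR-FRET emission ratio; 0% is about no effect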
How it was run: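 Following overnight seeding, CHO-K1 cells are incubated with a concentration series of compound for 3 hr at 37C (final DMSO 0.76%). Cells are then lysed, detection antibodies added, and emission ratio 665/620 nm recorded after 24 hr at room temperature.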

Compound	activation [%]
CC(C)[C@]12CC[C@@]3(C)[C@H](C)CC[C@H](O)[C@@]3(CC1)c1cc3c(cc12)[nH]c1ccccc13	7.09
C[C@H]1C=C[C@H]2CCCC[C@@H]2[C@H]1C(=O)[C@H]1CC2=C(C(=O)O)CCN2C1=O	4.81
C/C=C(/C)c1c(Cl)c(OC)c(C)c2c1Oc1c(Cl)c(O)c(Cl)c(C)c1C(=O)O2	3.85
C/C(=C\CC[C@@H](C)[C@H]1CC[C@]2(C)C3=CCC4C(C)(C)[C@@H](O)C[C@@H](O)[C@]4(C)C3[C@H](O)C[C@@]12C)CO (some centres not stated)	3.25
COC12OC1(C13OC1(OC)C(=O)c1cc4cc(C)oc(=O)c4c(O)c1C3O)C(O)c1c(cc3cc(C)oc(=O)c3c1O)C2=O (configuration not stated)	2.13
CO[C@H]1[C@@H](OC(=O)/C(C)=C\[C@@H]2O[C@@H]2[C@H]2O[C@H]2C)[C@H](O)[C@H](OCC23C[C@@H]4[C@H](C)CC[C@H]4C4(C=O)CC2C=C(C(C)C)C34C(=O)O)O[C@@H]1C (some centres not stated)	0.138

test: qHTS for Inflammasome Signaling Inhibitors: IL-1-beta AlphaLISA screen against the NCATS CANVASS Library (AID 1347379); details: THP-1 LPS/ATP, IL-1B AlphaLISA secretion, 16 h; series mostly up to 57.5 µM; activity change, negative = inhibition: at the top concentration; outcome: at the top concentration;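 also: human THP-1 cells primed with LPS then triggered with ATP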;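 as to Potency: secreted IL-1B measured as AlphaLISA emission at 615 nm; potency is read from the fitted curve at half-maximal effect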;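 as to activity change, negative = inhibition: secreted IL-1B measured as AlphaLISA emission at 615 nm; % is scaled to controls: 0 for no effect and ±100 for the full control effect; lower signal means less IL-1B release which is the wanted effect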
How it was run: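 Secreted IL-1B from human THP-1 cells quantified by AlphaLISA 16 hr after compound addition (final up to 57.5 uM). A 1 hr compound pretreatment preceded inflammasome activation with 250 ng/mL LPS plus 1.25 mM ATP (final).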

Compound	activity change, negative = inhibition [%]	Potency	outcome
CC(C)=CCC[C@]12c3cc4c(cc3CC[C@@]1(C)[C@H](C)CC[C@@H]2O)[nH]c1ccccc14	-11.7	–	–
C=C1CC[C@@H](Br)C(C)(C)[C@]12CC=C(C)C(=O)C2	-0.876	–	–
COc1cc(/C=C/C(=O)OC[C@@H](Cc2ccc(O)c(OC)c2)[C@@H](COC(=O)/C=C/c2ccc(O)c(OC)c2)Cc2ccc(O)c(OC)c2)ccc1O	–	15.3 µM (active)	–
O=C1CC2OCC=C3CN4C5CC3C2[C@@H]2N1c1ccccc1[C@]52C[C@@H]4C1=C[C@H]2C3CC4N(CC[C@@]45c4ccccc4N(C1=O)[C@@H]25)C/C3=C/CO (some centres not stated)	–	24.3 µM (active)	–
CC[C@H](C)[C@H]1NC(=O)[C@@H](NC(=O)C(C)C)[C@@H](C)OC(=O)[C@H](COC(=O)CNC(C)=O)NC(=O)[C@@H]([C@@H](C)O)NC(=O)[C@H](Cc2ccccc2)N(C)C(=O)[C@H](c2ccc(OC)cc2)NC1=O (Isobutyryl-T[d(aIle)][Phg(4-OMe)][NMeF][d(aThr)]S([Gly-Ac]); ester 1-C)	–	–	inactive
C=C(C)CC[C@H](Cc1c(O)cc(O)c2c1O[C@H](c1ccc(O)cc1)CC2=O)C(=C)C	–	–	inactive
C[C@]12CC[C@]3(C1)[C@H](CC2=O)C[C@@H](OC(=O)c1ccccc1)[C@H]1[C@](C)(C(=O)O)CCC[C@@]13C	–	–	inactive
Cc1occ2c1C(=O)c1c(cc(O)c(O)c1O)C2=O	–	–	inactive
CC(=O)O[C@H]1c2ccccc2-c2c3c(cc4c2[C@@H]1N(C(C)=O)CC4)OCO3	–	–	inactive
C[C@]12CCC[C@](C)(C(=O)O)[C@@H]1CC[C@@]1(C)c3cocc3CC[C@H]21	1.44	–	–
COc1cc2c(c(O)c1O)C(=O)c1c(coc1C)C2=O	–	24.3 µM (active)	–
CCC(=O)N[C@@H](C[C@H](C)C(Cl)(Cl)Cl)C(=O)N1C(=O)C=C(OC)[C@@H]1CC(C)C	-12.1	–	–
O=c1cc(-c2ccc(O)c(O)c2)oc2cc(O[C@@H]3O[C@H](CO)[C@@H](O)[C@H](O)[C@H]3O)cc(O)c12	-15.2	–	–
C/C1=C/[C@@H](C)[C@H](O)[C@@H](O)/C=C/CC/C=C/C(=O)O[C@@H]1[C@H](C)C(=O)CCCC1CC(=O)NC(=O)C1	–	–	inactive
CN1CC[C@]2(c3cccc4c3N[C@H]3N(C)CC[C@@]43[C@]34CCN(C)[C@H]3Nc3ccccc34)c3ccccc3N[C@H]12	–	21.7 µM (active)	–
COc1cc2c(cc1OC)[C@@H](c1ccc3c(c1)OCO3)C(C)C(C)C2=O (some centres not stated)	–	–	inactive
C/C=C(/C)c1c(Cl)c(O)c(C)c2c1Oc1c(Cl)c(O)c(Cl)c(C)c1C(=O)O2	–	–	inactive
C[C@H]1C=C[C@H]2CCCC[C@@H]2[C@H]1C(=O)[C@H]1CC2=C(C(=O)O)CCN2C1=O	-3.08	–	–
C/C=C(/C)c1c(Cl)c(OC)c(C)c2c1Oc1c(Cl)c(O)c(Cl)c(C)c1C(=O)O2	–	–	inactive
C/C(=C\CC[C@@H](C)[C@H]1CC[C@]2(C)C3=CCC4C(C)(C)[C@@H](O)C[C@@H](O)[C@]4(C)C3[C@H](O)C[C@@]12C)CO (some centres not stated)	-17.9	–	–
COC12OC1(C13OC1(OC)C(=O)c1cc4cc(C)oc(=O)c4c(O)c1C3O)C(O)c1c(cc3cc(C)oc(=O)c3c1O)C2=O (configuration not stated)	–	–	inactive
CO[C@H]1[C@@H](OC(=O)/C(C)=C\[C@@H]2O[C@@H]2[C@H]2O[C@H]2C)[C@H](O)[C@H](OCC23C[C@@H]4[C@H](C)CC[C@H]4C4(C=O)CC2C=C(C(C)C)C34C(=O)O)O[C@@H]1C (some centres not stated)	0.801	–	–

test: qHTS for Antimalaria activity screened against the NCATS CANVASS Library (AID 1347380); also: nearly all actives have a fitted effect of over 40% in size; also: potency is read from the fitted curve at half-maximal effect;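 as to activity change, negative = inhibition: Plasmodium falciparum strain Dd2 asexual parasites grown in red blood cells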; details: P. falciparum Dd2 growth, SYBR Green fluorescence, 72 h; series mostly up to 28.7 µM; activity change, negative = inhibition: at the top concentration
How it was run: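 Compounds are titrated over 11 concentrations onto Dd2 parasite cultures (0.3% parasitemia, 2.5% hematocrit). Growth over 72 h at 37C in low oxygen is measured as SYBR Green DNA fluorescence after lysis.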

Compound	activity change, negative = inhibition [%]	Potency
C/C=C/C1C=CC2CC(C)CC(C)C2C1C(=O)CC(=O)NC(CO)C/C=C/CCCCC (configuration not stated)	-80.2	–
C=C1CC[C@@H](Br)C(C)(C)[C@]12CC=C(C)C(=O)C2	-61.4	–
COc1cc(/C=C/C(=O)OC[C@@H](Cc2ccc(O)c(OC)c2)[C@@H](COC(=O)/C=C/c2ccc(O)c(OC)c2)Cc2ccc(O)c(OC)c2)ccc1O	–	0.265 µM (active)
C=C[C@@]1(C)CC[C@@H]([C@H](C)C(=O)/C=C/C(C)(C)O)O1	-57.1	–
O=C1CC2OCC=C3CN4C5CC3C2[C@@H]2N1c1ccccc1[C@]52C[C@@H]4C1=C[C@H]2C3CC4N(CC[C@@]45c4ccccc4N(C1=O)[C@@H]25)C/C3=C/CO (some centres not stated)	–	2.36 µM (active)
CC[C@H](C)[C@H]1NC(=O)[C@@H](NC(=O)C(C)C)[C@@H](C)OC(=O)[C@H](COC(=O)CNC(C)=O)NC(=O)[C@@H]([C@@H](C)O)NC(=O)[C@H](Cc2ccccc2)N(C)C(=O)[C@H](c2ccc(OC)cc2)NC1=O (Isobutyryl-T[d(aIle)][Phg(4-OMe)][NMeF][d(aThr)]S([Gly-Ac]); ester 1-C)	-54.3	–
C=C(C)CC[C@H](Cc1c(O)cc(O)c2c1O[C@H](c1ccc(O)cc1)CC2=O)C(=C)C	-66	–
C[C@]12CC[C@]3(C1)[C@H](CC2=O)C[C@@H](OC(=O)c1ccccc1)[C@H]1[C@](C)(C(=O)O)CCC[C@@]13C	–	0.0133 µM (active)
COc1ccc2[nH]c3c(c2c1)CCN1C[C@H]2C[C@@H](OC(=O)c4cc(OC)c(OC)c(OC)c4)[C@H](OC)[C@@H](OC)[C@H]2C[C@H]31	–	7.47 µM (active)
C=C[C@](Cl)(CBr)CCC=C(C)C	-39.1	–
CC(=O)O[C@H]1c2ccccc2-c2c3c(cc4c2[C@@H]1N(C(C)=O)CC4)OCO3	-24.5	–
COc1cc(O)c(C(=O)[C@@H]2[C@H](CC=C(C)C)C(C)=CC[C@H]2c2ccccc2)c(O)c1	–	6.66 µM (active)
C[n+]1cc2cc(C(N)=O)[nH]c3c(=N)c(Cl)c(N)c1c23	-47.3	–
COc1cc2c(c(O)c1O)C(=O)c1c(coc1C)C2=O	–	10.6 µM (active)
CCC(=O)N[C@@H](C[C@H](C)C(Cl)(Cl)Cl)C(=O)N1C(=O)C=C(OC)[C@@H]1CC(C)C	-14.7	–
O=c1cc(-c2ccc(O)c(O)c2)oc2cc(O[C@@H]3O[C@H](CO)[C@@H](O)[C@H](O)[C@H]3O)cc(O)c12	–	0.236 µM (active)
C/C1=C/[C@@H](C)[C@H](O)[C@@H](O)/C=C/CC/C=C/C(=O)O[C@@H]1[C@H](C)C(=O)CCCC1CC(=O)NC(=O)C1	-12.9	–
CN1CC[C@]2(c3cccc4c3N[C@H]3N(C)CC[C@@]43[C@]34CCN(C)[C@H]3Nc3ccccc34)c3ccccc3N[C@H]12	–	0.0375 µM (active)
CC[C@H]1[C@H](C)[C@H](c2cc(OC)c(OC)cc2OC)[C@@H](C)[C@H](c2cc(OC)c(OC)cc2OC)[C@@]12C=C(OC)C(=O)C=C2OC	–	1.88 µM (active)
COc1cc2c(cc1OC)[C@@H](c1ccc3c(c1)OCO3)C(C)C(C)C2=O (some centres not stated)	-65.4	–
C/C=C(/C)c1c(Cl)c(O)c(C)c2c1Oc1c(Cl)c(O)c(Cl)c(C)c1C(=O)O2	-28.6	–
C/C=C(/C)c1cc(O)c(C)c2c1Oc1cc(O)cc(C)c1C(=O)O2	-64.1	–
C[C@H]1C=C[C@H]2CCCC[C@@H]2[C@H]1C(=O)[C@H]1CC2=C(C(=O)O)CCN2C1=O	-56.4	–
C/C=C(/C)c1c(Cl)c(OC)c(C)c2c1Oc1c(Cl)c(O)c(Cl)c(C)c1C(=O)O2	-28.1	–
